# The whole screen tested about 330,000 compounds, of which about 4,200 (1.3%) were called active. Roughly 6% stayed inconclusive and do not appear here. The call rests on the fitted dose curve; in most records, active means well fitted activation curve with a large enough effect; inconclusive means small, poorly fitted or top-dose-only effect; inactive means no such curve, though single readings can be large or run the other way. Many of the other results were omitted from the sample, so actives are more common in it than they were.
# Test: qHTS screen for small molecules that induce genotoxicity in human embryonic kidney (HEK293T) cells expressing luciferase-tagged ELG1; further: nearly all actives have a fitted effect of over 60% in size; on activity change, positive = activation: % of control where 0% means no effect
# Conditions: HEK293T ELG1-luciferase reporter, luminescence, 16 h; series mostly up to 46 µM; activity change, positive = activation: at the top concentration
# How it was run: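 HEK293T cells expressing luciferase-tagged ELG1 were exposed to compound or DMSO vehicle for 16 hr at 37 °C and 5% CO2. Luciferase activity was then measured with ONE-Glo after 30 min at room temperature.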
# Potency means the concentration at half of the fitted maximal effect.
SMILES,"activity change, positive = activation",Potency
Cc1cc(O)cc(O)c1C(=O)Cc1cnn(-c2ccccc2)c1,-0.749% (inactive),
COc1ccc2sc(-c3ccc(N(C)C)cc3)c(-c3ccc4cc[nH]c4c3)c2c1,17.5% (inactive),
CCC(=O)c1ccc(OCC(=O)OCC(=O)N2CCc3ccccc3C2)cc1,4.03% (inactive),
COc1ccc(NC(=S)N2CCc3cc(OC)c(OC)cc3C2)cc1,-1.11% (inactive),
O=C(Oc1ccc(Br)cc1)c1cccnc1,-2.16% (inactive),
Cn1c(=O)n(C)c2cc(C(=O)Nc3ccc4c(c3)OCO4)ccc21,,8.2 µM (active)
CC(C)C(=O)NCc1cc(-c2ccc(Cl)cc2)no1,7.48% (inactive),
COc1cccc(/C=C/c2ccc3ccccc3n2)c1OC(C)=O,,0.206 µM (active)
COc1ccccc1-c1cc(C(=O)N2CCCCC2)no1,,3.66 µM (active)
CN(Cc1ccc(F)cc1)C(=O)CN1C(=O)c2ccccc2S1(=O)=O,1.21% (inactive),
CCCCNS(=O)(=O)CCNCc1ccccc1OC,13% (inactive),
Cc1cc(NC(=O)c2ccco2)c(=O)n(Cc2c(F)cccc2Cl)c1,-18.3% (inactive),
O=C(O)Cc1ccc(NC(=O)Nc2cccc3ccccc23)cc1,-0.0328% (inactive),
CCOC(=O)[C@@H]1[C@H]2COc3ccc(Br)cc3[C@H]2N2C(=O)N(c3ccc(C)cc3)C(=O)[C@@]12C,-1.54% (inactive),
CC1CCCCC12NC(=O)N(CC(=O)OCc1c(F)cccc1Cl)C2=O (configuration not stated),-3.2% (inactive),
O=C(CCc1ccccc1)Nc1cccc(-c2nnc(-c3ccco3)o2)c1,-6.33% (inactive),
O=C(c1cc(-c2ccc(O)cc2)on1)N1CCCc2ccccc21,12.3% (inactive),
COc1ccc(NC(=S)N2N=CCC2c2ccccc2)cc1 (configuration not stated),,4.11 µM (active)
O=C(CNC(=O)c1n[nH]c2ccccc12)Nc1cc(Cl)ccc1Cl,1.36% (inactive),
O=C(CSCc1ccc(Cl)cc1)N1CCCCC1,,8.91 µM (active)
COc1ccc(S(=O)(=O)N(C)C[C@H]2Oc3c(NC(=O)Nc4ccc5c(c4)OCO5)cccc3C(=O)N([C@H](C)CO)C[C@@H]2C)cc1,-8.42% (inactive),
O=C(NCCc1ccco1)c1ccc(OCc2cn3ccccc3n2)cc1,9.93% (inactive),
COc1ccc2oc(=O)c(C(=O)N3CCCc4ccccc43)cc2c1,-9.84% (inactive),

SMILES,"activity change, positive = activation",Potency
Cc1c(NC(=O)C(C)OC(=O)c2ccccc2O)c(=O)n(-c2ccccc2)n1C (configuration not stated),1.59% (inactive),
Cc1cc(CO)nn1-c1ccc([N+](=O)[O-])cc1,-0.0391% (inactive),
CS(=O)(=O)N1CCN(c2cccc(Cl)n2)CC1,0.407% (inactive),
Cc1cccc2c1N(CCOc1ccccc1)C(=O)C2=O,5.53% (inactive),
O=C(COC(=O)c1ccc(F)cc1)Nc1ccc2c(c1)OCO2,1.47% (inactive),
CNC(=O)c1ccc2nc(NC(C)=O)sc2c1,,18.4 µM (active)
O=C(COC(=O)CN1C(=O)C2CCCCC2C1=O)Nc1ccc(F)c(F)c1F (configuration not stated),1.33% (inactive),
Cc1ccc(SCCC(=O)Nc2cc(C)on2)cc1,1.06% (inactive),
CCn1c(SCC(=O)NCC2CCCO2)nc2ccccc21 (configuration not stated),0.58% (inactive),
CCOC(=O)c1[nH]c2ccc(C)cc2c1N=C(C)N(C)C,23.2% (inactive),
O=C(OCCN1C(=O)c2ccccc2C1=O)[C@@H]1CC(O)CN1S(=O)(=O)c1ccccc1[N+](=O)[O-] (some centres not stated),-0.548% (inactive),
COc1ccc(-n2cnc3cc(NCc4ccco4)ccc32)cc1,,20.6 µM (active)
Cc1nn(C(=O)c2ccoc2C)c(N)c1-c1ccccc1,,13 µM (active)
CCCCN1Cc2c(nc3cc(-c4ccccc4)[nH]n3c2=O)C1=O,3.81% (inactive),
Cc1ccc(/C=N/NC(=O)c2cc3ccccc3cc2O)o1,5.35% (inactive),
COc1cc(OC)cc(-c2c(C#Cc3ccsc3)c3cc(-c4ccc(OC)cc4F)ccc3n2C)c1,5.57% (inactive),
CCN(CC)S(=O)(=O)c1ccc(C)c(NC(=O)COc2ccc(Br)cc2Cl)c1,8.73% (inactive),
Oc1ccc(/C=N/Nc2ccc(C(F)(F)F)cn2)cc1O,,20.6 µM (active)
CCN(CC)S(=O)(=O)c1ccc(N2CCCC2)c(NC(=O)c2ccc([N+](=O)[O-])o2)c1,-2.57% (inactive),
CC(=O)c1cccc(OCC(=O)OCC(=O)Nc2cc(S(=O)(=O)N3CCCCC3)ccc2C)c1,2.46% (inactive),
O=C(COc1ccc2oc3c(c2c1)CCCC3)Nc1ccccn1,,16.4 µM (active)
CSc1ccc(C#N)cc1NC(=O)c1cccc(Cl)c1,-0.357% (inactive),
CCc1c(C)nc2cc(-c3cccs3)[nH]n2c1=O,,20.6 µM (active)

SMILES,"activity change, positive = activation",Potency
CCN(CC)C(=O)[C@H]1CC(CC(=O)NCc2ccco2)C(=O)N2CCc3c([nH]c4ccccc34)[C@]12C (some centres not stated),0.825% (inactive),
CC(C)C(NC(=O)c1c(F)cccc1F)C(=O)NNC(=O)c1ccccc1 (configuration not stated),3.05% (inactive),
O=C(NCC#CCSc1nnc(-c2cccc3ccccc23)o1)c1cccs1,-0.584% (inactive),
O=C1/C(=C\Nc2ccccc2)CCN1c1ncccn1,,11.6 µM (active)
Cc1cc(C(C)(C)C)n2nc(C)c(-c3ccccc3)c2n1,-0.426% (inactive),
O=C(COC(=O)c1ccccc1O)NCc1ccco1,1.74% (inactive),
C=CC[C@H](CC(=O)N(CCO)Cc1ccccc1)C(=O)N[C@@H](COC(=O)[C@@H](CC=C)Cc1ccc(F)cc1)Cc1ccccc1,-6.21% (inactive),
Cc1ccc(-n2nc3cc(C)c(NC(=O)c4cccnc4)cc3n2)cc1,15.3% (inactive),
O=C(N=C1SC2CS(=O)(=O)CC2N1c1ccccc1)c1ccccc1 (configuration not stated),5.92% (inactive),
O=C(c1ccc(F)cc1)n1c(=S)nc2ccccn21,,0.651 µM (active)
COc1cc(C2CC(=O)Oc3cc(OC)c(OC)c(OC)c32)cc(OC)c1OC (configuration not stated),6.8% (inactive),
Cc1cc(C)nc(Nc2ncn[nH]2)n1,-0.83% (inactive),
Cc1ccc(NC(=O)NC(=O)CSc2nnc(-c3ccc(OC(F)F)cc3)n2N)c(C)c1,3.7% (inactive),
COc1ccccc1Cc1nc(-c2ccc(C)cc2)no1,,18.4 µM (active)
COc1cc(C(=O)NC2CCN(C)CC2)ccc1Nc1ncc2c(n1)N(C1CCC(O)CC1)CCC(=O)N2C (configuration not stated),11.5% (inactive),
CC(C)N(C(=O)[C@H]1C[C@H](CC(=O)NCCC2=CCCCC2)C(=O)N2CCc3c([nH]c4cc(CCC(=O)N(C)C)ccc34)[C@]12C)C(C)C,3.22% (inactive),
Cc1cc(NC(=O)CSc2ncc(C(F)(F)F)cc2Cl)no1,-0.775% (inactive),
O=C(Nc1cccc(NC(=O)c2ccco2)c1)c1cnccn1,-4.27% (inactive),
CC(=O)Nc1ccc(S(=O)(=O)NCC(=O)OCC(=O)c2ccc[nH]2)cc1,0.0742% (inactive),
COc1ccc(-c2[nH]nc(-c3ccccc3)c2-c2nc3ccccc3[nH]2)cc1,-0.244% (inactive),
Cc1ccc(C(=O)NNC(=O)c2ccncc2)cc1S(=O)(=O)N1CCCCC1,1.41% (inactive),
